“And” between values parts separate entries of the source, which are not always exact repeats. Equal entries are not always repeated. Inconclusive results are not listed. More than one record can exist for a structure, and the calls need not agree. Values without a mark were called inactive. The source made the active and inactive calls. Calls follow the shape of the dose curve; as a rule, active = well fitted curve in the direction sought with a large enough effect; inconclusive = small, poorly fitted or top-dose-only effect, or another doubt; inactive = no such curve, though single readings can be large; an effect the other way counts as inactive or inconclusive.

Assay [1] deals with HaCat. The assay is described as follows: Cytotoxic Profiling of Annotated Libraries Using Quantitative High-Throughput Screening (AID 1296008). Also: nearly all actives have a fitted effect of over 60% in size. The following applies: Five cell lines viability, CellTiter-Glo ATP luminescence, 48-72 h; max response: active compounds read low. The method in brief: (§1)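 Cells exposed to compounds for 48 or 72 hr at 37 degrees Celsius. Viability read as ATP-coupled luminescence with CellTiter-Glo after 10 min at room temperature.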
For orientation: ATP-based viability assays read luminescence as a measure of living cells.

The next assay concerns KB-3-1. Described as above. The following applies: Five cell lines viability, CellTiter-Glo ATP luminescence, 48-72 h; max response: active compounds read low. The method in brief:
as §1

Assay [2] relates to NIH3T3. The description is as above. The following applies: Five cell lines viability, CellTiter-Glo ATP luminescence, 48-72 h; max response: active compounds read low. The procedure, abridged:
as §1

A further assay relates to MCC-13. In words: qHTS assay to identify novel small-molecules to repurpose for Merkel cell carcinoma treatment (AID 1296009). Also: nearly all actives have a fitted effect of over 60% in size. The note with it: MCC and control cell lines, CellTiter-Glo viability, 72 h; series mostly up to 46 µM. The method in brief:
(§2)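 CellTiter-Glo luminescence after 72 hr compound exposure at 37 degree celsius gave cell viability. Libraries NPC and MIPE were run as 8- and 11-point dose responses; RLUs normalized to DMSO (negative) and no-cell (cytotoxicity) controls.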
On the technique in general: In qHTS, concentration-response curves come from the screen itself.

A further assay concerns MCC-26. Described as above. The following applies: MCC and control cell lines, CellTiter-Glo viability, 72 h; series mostly up to 46 µM. The procedure, abridged:
as §2

For the next assay, the system named is MKL-1. The assay is described as above. The note with it: MCC and control cell lines, CellTiter-Glo viability, 72 h; series mostly up to 46 µM. The procedure, abridged:
as §2

A further assay deals with MKL-2. Described as above. The following applies: MCC and control cell lines, CellTiter-Glo viability, 72 h; series mostly up to 46 µM. The procedure, abridged: as §2
A further assay has as its system UISO. Described as above. The note with it: MCC and control cell lines, CellTiter-Glo viability, 72 h; series mostly up to 46 µM. The procedure, abridged: as §2
The test system of another assay is WaGa. Described as above. The following applies: MCC and control cell lines, CellTiter-Glo viability, 72 h; series mostly up to 46 µM. The procedure, abridged: as §2
The test system of assay [3] is HACAT. The assay is described as above. The following applies: MCC and control cell lines, CellTiter-Glo viability, 72 h; series mostly up to 44.8 µM. The procedure, abridged:
as §2

Assay [4] relates to HEK293T. The description is as above. The note with it: MCC and control cell lines, CellTiter-Glo viability, 72 h; at 44.8 µM (top of the series) unless noted. The procedure, abridged:
as §2

Assay [5] deals with NIH3T3. The assay is described as above. The following applies: MCC and control cell lines, CellTiter-Glo viability, 72 h; at 44.8 µM (top of the series) unless noted. The method in brief: as §2
For the next assay, the system named is C33A. The assay is described as follows: Primary qHTS to identify gynecologic anti-cancer compounds using libraries of approved drugs and bioactive compounds (AID 1345084). Also: nearly all actives have a fitted effect of over 55% in size. The note with it: Gynecologic cancer cell panel viability, ATPlite luminescence, 48 h; series mostly up to 57.5 µM. The procedure, abridged:
(§3)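 ATP-based viability (ATPlite), 1,000 cells/well, 16 h pre-incubation, 48 h compound at 37 C, 5% CO2, 15 min RT before read.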

The next assay relates to CAOV3. The assay is described as above. The following applies: Gynecologic cancer cell panel viability, ATPlite luminescence, 48 h; series mostly up to 57.5 µM. The method in brief: as §3
The subject of the next assay is CASKI. Described as above. The following applies: Gynecologic cancer cell panel viability, ATPlite luminescence, 48 h; series mostly up to 57.5 µM. The procedure, abridged:
as §3

The test system of another assay is Es-2. The assay is described as above. The following applies: Gynecologic cancer cell panel viability, ATPlite luminescence, 48 h; series mostly up to 57.5 µM. The procedure, abridged:
as §3

In a further assay the test system is HeLa. The description is as above. The following applies: Gynecologic cancer cell panel viability, ATPlite luminescence, 48 h; series mostly up to 57.5 µM. The procedure, abridged: as §3
The test system of assay [6] is Hek293T. Described as above. The following applies: Gynecologic cancer cell panel viability, ATPlite luminescence, 48 h, control line for the selectivity index; series mostly up to 57.5 µM. The procedure, abridged:
as §3

The test system of another assay is JEG-3. Described as above. The note with it: Gynecologic cancer cell panel viability, ATPlite luminescence, 48 h; series mostly up to 57.5 µM. The method in brief:
as §3

The subject of another assay is OV90. Described as above. The note with it: Gynecologic cancer cell panel viability, ATPlite luminescence, 48 h; series mostly up to 57.5 µM. The method in brief:
as §3
% is scaled to controls: 0 for no effect and ±100 for the full control effect; potency is read from the fitted curve at half-maximal effect.

In the case of `COc1ccc(CC2c3cc(OC)c(OC)cc3CC[N+]2(C)CCC(=O)OCCCCCOC(=O)CC[N+]2(C)CCc3cc(OC)c(OC)cc3C2Cc2ccc(OC)c(OC)c2)cc1OC` (configuration not stated), the max response is 3.6% in the assay on HaCat [1]; 4.25% and 0.363% in the assay on KB-3-1; -6.84% in the assay on NIH3T3 [2]. Besides, the activity change, negative = cytotoxicity was -6.08% [at 9.22 µM] in the assay with MCC-13; 2.59% [at 9.22 µM] with MCC-26; -7.93% [at 9.22 µM] with MKL-1; -23.6% [at 9.22 µM] in the assay on MKL-2; -1.41% [at 9.22 µM] in the assay with UISO; -8.88% [at 9.22 µM] with WaGa.

On to `Clc1ccc2ncc(-c3cccc(NC4CNC4)n3)n2c1`, for which the call in the assay on HaCat [1], with KB-3-1, with NIH3T3 [2], with HEK293T [4] and in the assay on NIH3T3 [5] was inactive. The Potency result in the assay on HACAT [3], with MCC-13, in the assay on MCC-26, in the assay with MKL-2, in the assay with C33A and in the assay on CAOV3 was “inactive” each time. In addition, the Potency result in the assay on CASKI, in the assay on Es-2, with HeLa, in the assay on Hek293T [6], in the assay with JEG-3 and with OV90 was “inactive” each time.

On to `C=CC(=O)Nc1cccc(Oc2nc(Nc3ccc(N4CCN(C)CC4)cc3OC)ncc2Cl)c1`, for which the Potency in the assay on HaCat [1] was 2.09 µM (active) and 4.11 µM (active); in the assay with NIH3T3 [2], 18.4 µM (active); with MCC-13, 2.96 µM (active); in the assay with MCC-26 it was 11.8 µM (active); in the assay on MKL-1, 2.64 µM (active); in the assay with WaGa it was 2.96 µM (active). The Potency in the assay with CASKI was 17.8 µM (active). Besides, the max response was -0.948% with KB-3-1 and -7.7% in the assay with NIH3T3 [2]. In addition, the Potency result in the assay with MKL-2, in the assay on C33A, in the assay on Es-2, with HeLa, in the assay with Hek293T [6] and in the assay with JEG-3 was “inactive” throughout. Moreover, the Potency result with OV90 is “inactive”.

For the compound `O=C(C=Cc1c(C(=O)O)[nH]c2cc(Cl)cc(Cl)c12)Nc1ccccc1`, the max response in the assay with HaCat [1] was -0.315%; with KB-3-1, 3.7%; with NIH3T3 [2], 1.73%. In the assay on HEK293T [4], the compound was classed as inactive. Besides, the Potency entry in the assay with MCC-13, in the assay on MCC-26, with MKL-1, in the assay on MKL-2, with UISO and with WaGa was “inactive” each time.

As to `CC1COC2(CCN(c3nc(=O)c4cc(C(F)(F)F)cc([N+](=O)[O-])c4s3)CC2)O1` (configuration not stated), the max response with HaCat [1] is 0.136%; in the assay with KB-3-1 it was 8.43% and -3.92%. Also, the outcome in the assay with NIH3T3 [2], in the assay on HEK293T [4] and in the assay on NIH3T3 [5] was inactive. The Potency result with MCC-13, with MCC-26, with MKL-1, in the assay with MKL-2, in the assay on UISO and in the assay with WaGa was “inactive” in each case. Besides, the Potency result in the assay on C33A, in the assay on CAOV3, in the assay with CASKI, with Es-2, in the assay on HeLa and with Hek293T [6] was “inactive” throughout. Besides, the Potency result with JEG-3 was “inactive”.

Regarding `CC(C)Nc1cc(C(F)(F)F)cc2nc(NC(=O)c3cccnc3)nn12`, the max response in the assay on HaCat [1] is -1.8%; with NIH3T3 [2], 3.06% and -1.67%. Also, the compound was called inactive in the assay on KB-3-1. Further, the Potency result in the assay with MCC-13, with MCC-26, with MKL-1, with MKL-2, in the assay with UISO and in the assay with WaGa was “inactive” each time. Also, the Potency result in the assay with C33A, with CAOV3, in the assay on CASKI, in the assay on Es-2, in the assay with HeLa and in the assay with Hek293T [6] was “inactive” each time. Further, the Potency result with JEG-3 and in the assay with OV90 was “inactive” each time.
